HTR5A ag ctr: counter-screen for OPRM1-OPRD1 agonists: human HTR5A agonism. HTR5A agonist assay, luminescence, cell-based. activation, % at 9.3 µM. hit rate 0.61% among 340,000. AID 504692; in the data active = activation mostly above about 9.5%, no sharp cut-off; inactive = mostly below about 7.6%
Target sequence (P47898 whole entry, looked up): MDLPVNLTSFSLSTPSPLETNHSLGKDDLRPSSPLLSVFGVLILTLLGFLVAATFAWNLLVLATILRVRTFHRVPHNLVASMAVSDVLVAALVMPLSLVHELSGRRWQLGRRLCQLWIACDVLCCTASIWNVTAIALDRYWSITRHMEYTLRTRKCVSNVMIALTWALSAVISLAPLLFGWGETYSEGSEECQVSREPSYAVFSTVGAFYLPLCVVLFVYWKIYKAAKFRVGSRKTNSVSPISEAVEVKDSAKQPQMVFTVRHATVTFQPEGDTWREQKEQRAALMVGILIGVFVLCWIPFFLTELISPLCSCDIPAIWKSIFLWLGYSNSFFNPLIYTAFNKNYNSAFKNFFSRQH
OPRM1-OPRD1 ag: agonists of human mu-delta opioid receptor heterodimerization; P35372+P41143; cells, OPRM1-OPRD1 heterodimerization, luminescence; activation, % at 9.3 µM; hit rate 0.3% among 340,000; AID 504326
OPRM1-OPRD1 inv: mu-delta opioid heterodimer inverse agonism; cell-based MOR-DOR heterodimer luminescence; inhibition, % at 9.3 µM; hit rate 0.21% among 340,000; in the data active = inhibition above about 22%, passing the limit was not always enough
HTR5A inv ctr: inverse agonist of human HTR5A in OPRM1-OPRD1 counter-screen | P47898 | HTR5A cell line, luminescence, inverse agonism | inhibition, % at 9.3 µM | hit rate 0.083% among 340,000; in the data active = inhibition mostly above about 23%, no sharp cut-off; inactive = mostly below about 18%
MOR-DOR ag conf: OPRM1-OPRD1 heterodimer agonism, confirmation | shares compounds with OPRM1-OPRD1 ag | cells, MOR-DOR heterodimerization, luminescence complementation | activation, % at 9.3 µM | hit rate 45% among 830
HTR5A ag ctr2: counter-screen for OPRM1-OPRD1 agonists: human HTR5A agonism; shares compounds with OPRM1-OPRD1 ag; HTR5A agonist counterscreen, cell luminescence; activation, % at 9.3 µM; hit rate 8% among 830; AID 504905; in the data active = activation above about 17%
Hits are given with their value; - = inactive; . = no result given. Rows were chosen to be rich in hits. Some 1.1% of all compounds tested hit in one or more screens of this group. Cut-off read from the data, not from the text of the source, unless noted: active = activation above about 18%; inactive = the rest.

SMILES	HTR5A ag ctr	OPRM1-OPRD1 ag	OPRM1-OPRD1 inv	HTR5A inv ctr	MOR-DOR ag conf	HTR5A ag ctr2
Cc1ccc(-n2cc(CNC(C)Cn3cncn3)c(-c3ccc(F)cc3)n2)cc1 (stereo not drawn)	-	-	-	-	.	.
O=C1C(O)=CC(=C(c2ccccc2)c2ccccc2)c2ccccc21	-	20.0	-	-	-	-
N=C(N)SCc1cn(-c2ccccc2)nc1-c1ccc(Br)cc1	-	20.0	-	-	-	-
COc1ccc(OC)c(N(CC(=O)Nc2cccnc2)S(=O)(=O)c2ccc(C)cc2)c1	-	65	-	-	47	-
CCCCN(C(=O)c1cc(OC)c(OC)c(OC)c1)C1=CC2CCC(C1)N2C (stereo not drawn)	-	-	-	-	.	.
CCN1C(=O)[C@H]2[C@@H](c3ccc(C)cc3)N3C(=O)N(c4ccc(C(F)(F)F)cc4)C(=O)[C@@]3(Cc3ccccc3)[C@H]2C1=O	-	-	-	-	.	.
N#CCC(=O)N/N=C/c1cn(Cc2ccc(Cl)cc2Cl)c2ccccc12	-	20	-	-	-	-
OCC[C@@H]1C[C@@H](O)[C@H](O)[C@]2(OCCc3ccccc32)O1	-	-	-	-	.	.
CCCCCCCCCCCCCCCCCCNc1ccn(C2OC(COP(=O)(O)OCC3OC(n4cc(F)c(=O)[nH]c4=O)CC3O)C(O)C2O)c(=O)n1 (stereo not drawn)	-	-	-	-	.	.
COc1ccc(SC[C@H](Cc2ccccc2)N2CC[C@@H](NC(=O)OCc3ccccc3)CCC2=O)cc1	-	-	-	-	.	.
CN(C)C1(CNC(=O)CC(NC(=O)c2ccccc2Cl)c2ccccc2)CCCCC1 (stereo not drawn)	-	21.7	-	-	-	-
CCOC(=O)C1(CCOc2ccccc2)CCN(Cc2ccc(OC)c(O)c2)CC1	-	77	-	-	75	-
CCOC(=O)c1c(C)[nH]c(C(=O)OC/C(O)=C(\C#N)c2nc3ccccc3[nH]2)c1C	9.9	32.3	-	-	41.0	-
COc1ccc(C[C@H]2CN3C(=NC[C@@H]3Cc3ccccc3)N2CCNC(=O)c2ccc(C)c(Br)c2)cc1	-	22.4	-	-	-	-
O=C(c1ccccc1F)N(Cc1ccccc1)C1CCS(=O)(=O)C1 (stereo not drawn)	-	-	-	-	.	.
CC(=O)N(/N=C1/C(=O)Nc2ccccc21)c1ccccc1	-	-	-	-	.	.
CN(C)C(CNC(=O)C1CC(=O)N(Cc2ccccc2)C1)c1ccccc1 (stereo not drawn)	-	46	-	-	59	-
CN(C)C(CNS(=O)(=O)c1ccc2ccccc2c1)c1ccccc1 (stereo not drawn)	-	-	-	-	.	.
CCCOc1ccc(/C=C/C(=O)NC2CCCCC2)cc1	-	-	-	-	.	.
Cc1c(C(=O)N(Cc2ccccc2Cl)C2CCS(=O)(=O)C2)oc2ccccc12 (stereo not drawn)	-	-	-	-	.	.
Cc1cccc(NC(=O)c2cc(-c3cc(C)ccc3O)n[nH]2)c1	-	18	-	-	-	-
CCc1ccc(C(=O)COC(=O)CNC(=O)c2ccc(Br)o2)cc1	-	-	-	-	.	.
COc1cc2ccccc2cc1C(=O)NCC(c1cccs1)N(C)C (stereo not drawn)	-	71.7	-	-	-	-
COc1cc(OC)c(C2SCCN2S(=O)(=O)c2ccc(F)cc2)cc1OC (stereo not drawn)	-	-	-	-	.	.
O=C(CSc1n[nH]c(-c2cccs2)n1)N1CCN(S(=O)(=O)c2ccc3ccccc3c2)CC1	9.8	-	-	-	.	.
SMILES	HTR5A ag ctr	OPRM1-OPRD1 ag	OPRM1-OPRD1 inv	HTR5A inv ctr	MOR-DOR ag conf	HTR5A ag ctr2
CC(C)c1ccc(NC(=O)C2C3C=CC4(O3)C2C(=O)N(CCCN2CCCCC2)C4C(=O)NC2CCCCC2)cc1 (stereo not drawn)	-	26	-	-	-	-
CN1CCN(c2ccccc2NC(=O)c2ccc(-c3ccc(Cl)c(Cl)c3)o2)CC1	-	-	-	-	.	.
Cc1ccccc1OCCOC(=O)c1cc(S(=O)(=O)N2CCCCC2)ccc1N1CCOCC1	-	-	-	-	.	.
CCN(Cc1ccccc1)S(=O)(=O)c1ccc(C(=O)N(CCCN(C)C)c2nc3c(C)c(C)ccc3s2)cc1	-	31	-	-	41	-
Cc1cccc(NC(=S)NC(=O)CCc2ccccc2)c1	-	18.1	-	-	351.9	-
CCn1c(=O)c(C(=O)NCc2ccccc2)c(O)c2ccccc21	-	-	-	-	.	.
Cc1ccc(C(C)C)c(OCC(=O)N2CCN(c3ncccn3)CC2)c1	-	-	-	-	.	.
O=C(COC(=O)CCC(=O)c1cccs1)Nc1ccc(F)c(F)c1F	-	-	-	-	.	.
COc1ccc(C(CNc2ncnc3sc(C)c(C)c23)N(C)C)cc1 (stereo not drawn)	-	102	-	-	68	-
CCN1CCN(S(=O)(=O)c2ccc(Cl)c(C(=O)N(CCc3ccccc3)Cc3ccccc3)c2)CC1	-	20	-	-	360	-
CCOC(=O)C1(CC2CCCCO2)CCN(Cc2c(C)cc(C)cc2-n2cccn2)CC1 (stereo not drawn)	-	199	-	-	267	-
COc1cccc(N2CCN(c3ncnc4c3[nH]c3ccc(F)cc34)CC2C)c1 (stereo not drawn)	15	43	-	-	-	-
Cc1cccc2c1-c1sc(C(=O)NCCCN3CCC(C)CC3)cc1CO2	11	-	-	-	.	.
Cc1cc(C)cc(NS(=O)(=O)CCCS(=O)(=O)Nc2cc(C)cc(C)c2)c1	-	29.9	-	-	-	-
Cc1ccccc1C(=O)c1cccn1CC(=O)NCc1ccccc1	-	-	-	-	.	.
Cc1noc(C)c1Cc1c(Cl)cccc1Cl	-	-	-	-	.	.
CCN(CC)C(=O)c1[nH]cnc1C(=O)NCc1ccccc1	-	-	-	-	.	.
CC(=O)NC(Cc1ccccc1)C(=O)Oc1ccc2ccccc2c1 (stereo not drawn)	-	-	-	-	.	.
N#C/C(=C(/O)COC(=O)c1ccc(O)cc1)c1nc2ccccc2[nH]1	-	-	-	-	.	.
CCN1CC(CN(C)Cc2cn(-c3cccc(C)c3)nc2-c2cccc(F)c2)CC1=O (stereo not drawn)	-	20	-	-	-	-
CC(=O)NC(=S)NNC(=O)CCc1ccccc1	-	-	-	-	.	.
COc1cc(OC)cc(-c2c(-c3cccs3)c3cc(-c4ccn[nH]4)ccc3n2C)c1	-	-	-	-	.	.
CCC1CCCCN1CCN1C(=O)C2C(C(=O)Nc3ccc(OC)cc3)C3C=CC2(O3)C1C(=O)NC1CCCCC1 (stereo not drawn)	-	34	-	-	-	-
CC(=O)c1ccc(NC(=S)N2CCCC2)cc1	-	-	-	-	.	.
COc1ccc2c(CC(=O)Nc3ccc(OC)c(NS(=O)(=O)c4ccc(F)cc4)c3)coc2c1	-	19	-	-	-	-
CN(C)/C=C/C(=O)c1ccc(OCCN(C)c2ccccn2)cc1	-	20.1	-	-	-	-
Cc1cc(NC(=O)CN2CCc3ccccc3C2)nc2c1c(=O)oc1ccccc12	-	517.6	-	-	-	-
Cc1ccc(-n2c(-c3ccccc3)c[nH]c2=S)cc1	-	-	-	-	.	.
CC(C)NC(=O)CN(C(=O)CCC(=O)Nc1nccs1)c1ccc(C(C)C)cc1	-	-	-	-	.	.
COc1ccc(C2CC(O)(c3ccccc3)Oc3c(C)ccc(C)c32)cc1 (stereo not drawn)	-	-	-	-	.	.

Bioassay records: PubChem, The Scripps Research Institute Molecular Screening Center
